Counter-ions that a name gives are not always drawn.
Tested on: Salmonella enterica typhimurium
Assay: growth AUC normalised to DMSO control (fraction of control); higher = less growth inhibition, active = hit call of the paper
Settings: 20 µM;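 active = AUC significantly below DMSO controls by Student t-fit with adjusted P under 0.01; inactive = not significantly reduced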
How it was run: (§1)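 Pathogens passaged twice anaerobically were inoculated at a starting OD578 of 0.01 into pre-reduced mGAM plates with drug at 20 μM and 1% DMSO, sealed with breathable membranes. Haemophilus parainfluenzae medium was supplemented with hemin and NAD. OD578 was read hourly for 24 h, with three biological replicates. Growth-curve AUC was computed by the trapezoidal rule up to the exponential-to-stationary transition and normalised to DMSO controls on the same plate.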

| SMILES | growth AUC normalised to DMSO control |
| --- | --- |
| CCN(CC)C(=O)N1CCN(C)CC1 [Diethylcarbamazine citrate] | 0.959 (inactive) |
| C[C@@H]1[C@H](O)[C@@H](C)/C=C/C=C/C=C/C=C/C=C/C=C/C=C/[C@H](O[C@@H]2O[C@H](C)[C@@H](O)[C@H](N)[C@@H]2O)C[C@@H]2O[C@](O)(C[C@@H](O)C[C@@H](O)[C@H](O)CC[C@@H](O)C[C@@H](O)CC(=O)O[C@H]1C)C[C@H](O)[C@H]2C(=O)O [Amphotericin B] | 1.02 (inactive) |
| Cn1c(=O)c2c(ncn2CC(=O)O)n(C)c1=O [Acefylline] | 0.979 (inactive) |
| Cc1ccccc1C(OCCN(C)C)c1ccccc1 (stereo unspecified) [Orphenadrine hydrochloride] | 1 (inactive) |
| O=C(Nc1ccc([N+](=O)[O-])cc1Cl)c1cc(Cl)ccc1O [Niclosamide] | 0.995 (inactive) |
| COc1ccc(OC)c(C(O)CNC(=O)CN)c1 (stereo unspecified) [Midodrine hydrochloride] | 0.992 (inactive) |

Tested on: Shigella flexneri
Assay: as above
Settings: 20 µM
How it was run: as §1

| SMILES | growth AUC normalised to DMSO control |
| --- | --- |
| Cc1cc2c(cc1S(N)(=O)=O)S(=O)(=O)CCC2 [Meticrane] | 0.996 (inactive) |
| CCCC(CCC)C(=O)O [Valproic acid] | 1.02 (inactive) |
| CNCCC(Oc1ccc(C(F)(F)F)cc1)c1ccccc1 (stereo unspecified) [Fluoxetine hydrochloride] | 1 (inactive) |
| Cc1nnc(SCC2=C(C(=O)O)N3C(=O)[C@@H](NC(=O)Cn4cnnn4)[C@H]3SC2)s1 [Cefazolin sodium salt] | 0.0191 (active) |
| Clc1cc(Cl)c(OCC#CI)cc1Cl [Haloprogin] | 1.02 (inactive) |
| O=C(O)/C=C/c1ccc(Cn2ccnc2)cc1 [Ozagrel hydrochloride] | 1.02 (inactive) |
| CC(=O)OCC(=O)NCCCOc1cccc(CN2CCCCC2)c1 [Roxatidine acetate hydrochloride] | 0.981 (inactive) |
| O=C(O)CNC(=O)C(CS)Cc1ccccc1 (stereo unspecified) [Thiorphan] | 1.05 (inactive) |
| CCCCOC(=O)c1ccc(O)cc1 [Butylparaben] | 0.969 (inactive) |
| Cc1ccc(S(=O)(=O)NC(=O)NN2CCCCCC2)cc1 [Tolazamide] | 1.04 (inactive) |
| COc1cc2nc(N3CCN(C(=O)C4COc5ccccc5O4)CC3)nc(N)c2cc1OC (stereo unspecified) [Doxazosin mesylate] | 0.985 (inactive) |
| CC(Oc1ccccc1)C(=O)N[C@@H]1C(=O)N2[C@@H]1SC(C)(C)[C@@H]2C(=O)O (stereo partly specified) [Phenethicillin potassium salt] | 1.02 (inactive) |
| Nc1ccccc1S(N)(=O)=O [o-Sulfanilamide] | 0.971 (inactive) |
| COc1ccc2[nH]c([S+]([O-])Cc3ncc(C)c(OC)c3C)nc2c1 (stereo unspecified) [Omeprazole] | 0.998 (inactive) |
| CC(=O)Oc1ccccc1C(=O)Oc1ccccc1C(=O)O [Acetylsalicylsalicylic acid] | 0.973 (inactive) |
| NCCCC(O)(P(=O)(O)O)P(=O)(O)O [Alendronate sodium] | 1.05 (inactive) |
| O=C1Nc2ccc(Cl)cc2[C@@](C#CC2CC2)(C(F)(F)F)O1 [Efavirenz] | 1.01 (inactive) |
| CC(=O)O[C@]1(C(C)=O)CC[C@H]2[C@@H]3C=C(Cl)C4=CC(=O)[C@@H]5C[C@@H]5[C@]4(C)[C@H]3CC[C@@]21C [Cyproterone acetate] | 1.01 (inactive) |
| COc1ccc(C(=O)NCc2ccc(OCCN(C)C)cc2)cc1OC [Itopride] | 1.05 (inactive) |
| O=C(c1ccc(F)cc1)C1CCN(CCn2c(=O)[nH]c3ccccc3c2=O)CC1 [Ketanserin tartrate hydrate] | 1.03 (inactive) |

| SMILES | growth AUC normalised to DMSO control |
| --- | --- |
| C[C@]12C[C@H](O)[C@H]3[C@@H](CCC4=CC(=O)CC[C@@]43C)[C@@H]1CC[C@@H]2C(=O)CO [Corticosterone] | 0.978 (inactive) |
| C[N+](C)(CCOc1ccccc1)Cc1ccccc1.O=C([O-])c1cc2ccccc2cc1O [Bephenium hydroxynaphthoate] | 1.04 (inactive) |
| Cc1cnc(C(=O)O)c[n+]1[O-] [Acipimox] | 1 (inactive) |
| COc1ccc2c(c1)c(CC(=O)OCC(=O)O)c(C)n2C(=O)c1ccc(Cl)cc1 [Acemetacin] | 0.965 (inactive) |
| CN(C)CCC[C@@]1(c2ccc(F)cc2)OCc2cc(C#N)ccc21 [Escitalopram oxalate] | 0.991 (inactive) |
| CNCCCC12CCC(c3ccccc31)c1ccccc12 [Maprotiline hydrochloride] | 0.999 (inactive) |
| CCN(CC)CCOC(=O)C1(C2CCCCC2)CCCCC1 [Dicyclomine hydrochloride] | 0.978 (inactive) |
| CNCC(O)c1ccc(OC(=O)C(C)(C)C)c(OC(=O)C(C)(C)C)c1 (stereo unspecified) [Dipivefrin hydrochloride] | 1.04 (inactive) |
| Cc1ncc([N+](=O)[O-])n1CC(C)O (stereo unspecified) [Secnidazole] | 0.953 (inactive) |
| COc1cc(OC)c(C(=O)CCCN2CCCC2)c(OC)c1 [Buflomedil hydrochloride] | 0.997 (inactive) |
| Cc1cc(NC(=O)C2=C(O)c3ccccc3S(=O)(=O)N2C)no1 [Isoxicam] | 0.974 (inactive) |
| CCN(CC)CCNC(=O)c1cc(Br)c(N)cc1OC [Bromopride] | 1.01 (inactive) |
| NCCCC[C@H](N[C@@H](CCc1ccccc1)C(=O)O)C(=O)N1CCC[C@H]1C(=O)O [Lisinopril] | 1.02 (inactive) |
| COCCCC/C(=N\OCCN)c1ccc(C(F)(F)F)cc1 [Fluvoxamine maleate] | 0.974 (inactive) |
| CCN(CC)C(=O)N1CCN(C)CC1 [Diethylcarbamazine citrate] | 0.973 (inactive) |
| C[C@@H]1[C@H](O)[C@@H](C)/C=C/C=C/C=C/C=C/C=C/C=C/C=C/[C@H](O[C@@H]2O[C@H](C)[C@@H](O)[C@H](N)[C@@H]2O)C[C@@H]2O[C@](O)(C[C@@H](O)C[C@@H](O)[C@H](O)CC[C@@H](O)C[C@@H](O)CC(=O)O[C@H]1C)C[C@H](O)[C@H]2C(=O)O [Amphotericin B] | 1.1 (inactive) |
| Cn1c(=O)c2c(ncn2CC(=O)O)n(C)c1=O [Acefylline] | 0.987 (inactive) |
| Cc1ccccc1C(OCCN(C)C)c1ccccc1 (stereo unspecified) [Orphenadrine hydrochloride] | 1.02 (inactive) |
| O=C(Nc1ccc([N+](=O)[O-])cc1Cl)c1cc(Cl)ccc1O [Niclosamide] | 0.983 (inactive) |
| COc1ccc(OC)c(C(O)CNC(=O)CN)c1 (stereo unspecified) [Midodrine hydrochloride] | 0.99 (inactive) |
